ChEMBL document CHEMBL3988442, “University of Dundee, Small-Polar-MMV Screening Library” (2021)
For part of these data: Entries with a potency or affinity are not part of this list.

Assays:
Design in all cases: scale not given: direction of the effect not stated beside the values
[1] = target: Protein translocase subunit SecA (Escherichia coli (strain K12)) (UniProt P10408); assay: Assay to Identify E. coli SecA ATPase Inhibitors; assay type: functional; settings: 30 µM
[2] = target: T1, Ubiquitin-activating enzyme e1, putative (Leishmania donovani (strain BPK282A1)) (UniProt E9BSI1); assay: Leishmania donovani Ubiquitin Activating Enzyme (LdE1); assay type: functional; settings: 30 µM
T1 sequence (whole entry): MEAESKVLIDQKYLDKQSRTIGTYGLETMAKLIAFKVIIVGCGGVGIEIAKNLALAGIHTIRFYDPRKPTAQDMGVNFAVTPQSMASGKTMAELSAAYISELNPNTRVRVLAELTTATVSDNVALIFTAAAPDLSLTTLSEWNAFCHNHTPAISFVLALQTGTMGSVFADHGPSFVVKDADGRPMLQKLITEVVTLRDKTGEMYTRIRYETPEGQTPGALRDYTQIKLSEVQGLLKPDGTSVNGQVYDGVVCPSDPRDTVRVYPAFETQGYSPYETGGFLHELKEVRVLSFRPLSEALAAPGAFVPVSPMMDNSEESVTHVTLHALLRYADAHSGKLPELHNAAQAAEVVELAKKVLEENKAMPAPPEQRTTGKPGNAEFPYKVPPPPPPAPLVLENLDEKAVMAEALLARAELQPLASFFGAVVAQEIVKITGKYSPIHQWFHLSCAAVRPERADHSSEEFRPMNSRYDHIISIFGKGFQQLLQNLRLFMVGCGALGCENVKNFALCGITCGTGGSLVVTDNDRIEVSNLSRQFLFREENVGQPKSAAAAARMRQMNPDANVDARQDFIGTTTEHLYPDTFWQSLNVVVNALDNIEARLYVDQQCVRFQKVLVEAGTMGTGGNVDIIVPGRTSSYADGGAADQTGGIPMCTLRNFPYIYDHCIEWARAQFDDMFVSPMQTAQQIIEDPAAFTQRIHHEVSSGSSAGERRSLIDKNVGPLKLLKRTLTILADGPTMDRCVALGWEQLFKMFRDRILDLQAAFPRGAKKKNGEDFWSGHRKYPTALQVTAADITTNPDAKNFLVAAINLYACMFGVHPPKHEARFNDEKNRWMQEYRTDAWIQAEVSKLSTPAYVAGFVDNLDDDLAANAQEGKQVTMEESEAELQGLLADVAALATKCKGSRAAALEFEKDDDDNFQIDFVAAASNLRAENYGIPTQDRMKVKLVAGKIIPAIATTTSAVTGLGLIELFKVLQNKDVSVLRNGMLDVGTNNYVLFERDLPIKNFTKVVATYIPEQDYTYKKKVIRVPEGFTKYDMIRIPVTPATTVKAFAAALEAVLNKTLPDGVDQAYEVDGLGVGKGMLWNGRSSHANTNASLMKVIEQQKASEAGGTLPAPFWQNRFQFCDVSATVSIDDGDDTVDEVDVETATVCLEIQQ

[3] = target: Sialic acid-binding Ig-like lectin 9 (Homo sapiens) (UniProt Q9Y336); assay: Hs-Siglec9 ALPHAscreen SOP 20170721; settings: 10 µM
Sialic acid-binding Ig-like lectin 9 (Homo sapiens), sequence (Q9Y336 whole entry): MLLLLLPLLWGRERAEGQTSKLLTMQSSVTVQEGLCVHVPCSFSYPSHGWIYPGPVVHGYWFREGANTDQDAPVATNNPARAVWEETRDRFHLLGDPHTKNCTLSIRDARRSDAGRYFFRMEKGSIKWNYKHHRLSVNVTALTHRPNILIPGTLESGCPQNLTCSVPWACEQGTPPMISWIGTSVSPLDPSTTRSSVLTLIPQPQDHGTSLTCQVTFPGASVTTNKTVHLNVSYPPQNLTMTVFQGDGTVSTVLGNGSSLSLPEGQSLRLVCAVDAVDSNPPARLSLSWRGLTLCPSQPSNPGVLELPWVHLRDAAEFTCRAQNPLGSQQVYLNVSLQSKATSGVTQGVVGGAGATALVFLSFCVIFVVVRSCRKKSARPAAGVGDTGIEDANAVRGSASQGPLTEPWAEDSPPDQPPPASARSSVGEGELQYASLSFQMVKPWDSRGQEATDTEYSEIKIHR

Trypanosoma cruzi = assay: Trypanosoma cruzi phosphomannomutase and mannose-1-phosphate guanylyltransferase assay; assay type: functional; settings: 10 µM
[4] = target: T2, Arginase-2, mitochondrial (Homo sapiens) (UniProt P78540); assay: in vitro enzyme assay to detect the production of urea directly proportional to the activity of Arginase II; assay type: functional; settings: 33.3 µM; further: in the data most compounds retested in dose-response had high values
T2 sequence (whole entry): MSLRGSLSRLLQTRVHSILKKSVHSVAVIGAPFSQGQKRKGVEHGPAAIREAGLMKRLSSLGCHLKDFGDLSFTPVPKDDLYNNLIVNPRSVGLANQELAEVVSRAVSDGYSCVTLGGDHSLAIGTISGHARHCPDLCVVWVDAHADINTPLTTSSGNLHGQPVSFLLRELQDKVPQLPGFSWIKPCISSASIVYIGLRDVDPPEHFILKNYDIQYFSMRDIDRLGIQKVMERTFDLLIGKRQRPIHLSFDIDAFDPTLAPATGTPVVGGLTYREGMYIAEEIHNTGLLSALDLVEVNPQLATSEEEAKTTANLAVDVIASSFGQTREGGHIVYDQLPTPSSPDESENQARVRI

[5] = target: T3, Proteasome subunit beta (Trypanosoma cruzi) (UniProt O96673); assay: Trypanosoma cruzi proteasome chymotrypsin-like activity (TcProtChymo) assay.; further: in the data most compounds retested in dose-response had high values; assay type: functional; settings: 9.37 µM
T3 sequence (whole entry): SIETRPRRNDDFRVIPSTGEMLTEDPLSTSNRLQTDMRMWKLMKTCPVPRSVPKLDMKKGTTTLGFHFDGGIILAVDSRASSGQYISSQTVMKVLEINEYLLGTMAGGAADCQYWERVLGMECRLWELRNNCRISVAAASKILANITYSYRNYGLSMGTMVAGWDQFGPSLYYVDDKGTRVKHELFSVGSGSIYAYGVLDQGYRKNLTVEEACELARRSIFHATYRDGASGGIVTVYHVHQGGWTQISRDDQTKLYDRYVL

Homo sapiens = species: Homo sapiens; assay: To identify inhibition of the IFN signalling (Jak-Stat) pathway via expression of an eGFP reporter gene under the control of an IFN-stimulated response element (ISRE) containing MxA promoter.; assay type: functional; settings: 30 µM
[6] = target: T4, Tyrosyl-tRNA synthetase, putative (Trypanosoma cruzi (strain CL Brener)) (UniProt Q4DSP6); assay: Trypanosoma cruzi tyrosyl tRNA synthetase (TcYRS) _High Tyrosine SOP; assay type: functional; settings: 30 µM; further: in the data most compounds retested in dose-response had high values
T4 sequence (whole entry): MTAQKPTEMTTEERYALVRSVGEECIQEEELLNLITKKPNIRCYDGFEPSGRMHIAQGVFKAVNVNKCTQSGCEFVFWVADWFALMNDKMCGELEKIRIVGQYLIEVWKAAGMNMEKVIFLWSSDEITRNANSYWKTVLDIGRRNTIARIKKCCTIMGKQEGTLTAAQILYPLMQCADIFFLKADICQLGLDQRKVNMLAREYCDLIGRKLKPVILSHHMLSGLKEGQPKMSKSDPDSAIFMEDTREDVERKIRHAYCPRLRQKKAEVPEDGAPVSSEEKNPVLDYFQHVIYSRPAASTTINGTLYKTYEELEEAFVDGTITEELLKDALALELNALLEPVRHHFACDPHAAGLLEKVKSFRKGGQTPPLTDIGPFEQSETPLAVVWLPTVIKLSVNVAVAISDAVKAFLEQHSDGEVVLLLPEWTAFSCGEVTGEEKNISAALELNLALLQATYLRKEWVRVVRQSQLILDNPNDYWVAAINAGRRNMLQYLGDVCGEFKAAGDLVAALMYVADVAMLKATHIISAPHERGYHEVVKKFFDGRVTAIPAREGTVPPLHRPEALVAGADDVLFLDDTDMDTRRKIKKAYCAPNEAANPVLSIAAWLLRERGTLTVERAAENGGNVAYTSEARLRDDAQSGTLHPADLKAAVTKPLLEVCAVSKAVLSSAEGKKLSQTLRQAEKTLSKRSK

[7] = target: T4, Tyrosyl-tRNA synthetase, putative (Trypanosoma cruzi (strain CL Brener)); assay: Trypanosoma cruzi tyrosyl tRNA synthetase (TcYRS) SOP; assay type: functional; settings: 30 µM
[8] = target: Chromo domain-containing protein 1 (Saccharomyces cerevisiae (strain ATCC 204508 / S288c) (Baker's yeast)) (UniProt P32657); assay: ScCHD-1 Enzyme Inhibition Assay; assay type: functional; settings: 30 µM; further: in the data most compounds retested in dose-response had high values
Chromo domain-containing protein 1 (Saccharomyces cerevisiae (strain ATCC 204508 / S288c) (Baker's yeast)), sequence (P32657 whole entry, the tested form may be a part): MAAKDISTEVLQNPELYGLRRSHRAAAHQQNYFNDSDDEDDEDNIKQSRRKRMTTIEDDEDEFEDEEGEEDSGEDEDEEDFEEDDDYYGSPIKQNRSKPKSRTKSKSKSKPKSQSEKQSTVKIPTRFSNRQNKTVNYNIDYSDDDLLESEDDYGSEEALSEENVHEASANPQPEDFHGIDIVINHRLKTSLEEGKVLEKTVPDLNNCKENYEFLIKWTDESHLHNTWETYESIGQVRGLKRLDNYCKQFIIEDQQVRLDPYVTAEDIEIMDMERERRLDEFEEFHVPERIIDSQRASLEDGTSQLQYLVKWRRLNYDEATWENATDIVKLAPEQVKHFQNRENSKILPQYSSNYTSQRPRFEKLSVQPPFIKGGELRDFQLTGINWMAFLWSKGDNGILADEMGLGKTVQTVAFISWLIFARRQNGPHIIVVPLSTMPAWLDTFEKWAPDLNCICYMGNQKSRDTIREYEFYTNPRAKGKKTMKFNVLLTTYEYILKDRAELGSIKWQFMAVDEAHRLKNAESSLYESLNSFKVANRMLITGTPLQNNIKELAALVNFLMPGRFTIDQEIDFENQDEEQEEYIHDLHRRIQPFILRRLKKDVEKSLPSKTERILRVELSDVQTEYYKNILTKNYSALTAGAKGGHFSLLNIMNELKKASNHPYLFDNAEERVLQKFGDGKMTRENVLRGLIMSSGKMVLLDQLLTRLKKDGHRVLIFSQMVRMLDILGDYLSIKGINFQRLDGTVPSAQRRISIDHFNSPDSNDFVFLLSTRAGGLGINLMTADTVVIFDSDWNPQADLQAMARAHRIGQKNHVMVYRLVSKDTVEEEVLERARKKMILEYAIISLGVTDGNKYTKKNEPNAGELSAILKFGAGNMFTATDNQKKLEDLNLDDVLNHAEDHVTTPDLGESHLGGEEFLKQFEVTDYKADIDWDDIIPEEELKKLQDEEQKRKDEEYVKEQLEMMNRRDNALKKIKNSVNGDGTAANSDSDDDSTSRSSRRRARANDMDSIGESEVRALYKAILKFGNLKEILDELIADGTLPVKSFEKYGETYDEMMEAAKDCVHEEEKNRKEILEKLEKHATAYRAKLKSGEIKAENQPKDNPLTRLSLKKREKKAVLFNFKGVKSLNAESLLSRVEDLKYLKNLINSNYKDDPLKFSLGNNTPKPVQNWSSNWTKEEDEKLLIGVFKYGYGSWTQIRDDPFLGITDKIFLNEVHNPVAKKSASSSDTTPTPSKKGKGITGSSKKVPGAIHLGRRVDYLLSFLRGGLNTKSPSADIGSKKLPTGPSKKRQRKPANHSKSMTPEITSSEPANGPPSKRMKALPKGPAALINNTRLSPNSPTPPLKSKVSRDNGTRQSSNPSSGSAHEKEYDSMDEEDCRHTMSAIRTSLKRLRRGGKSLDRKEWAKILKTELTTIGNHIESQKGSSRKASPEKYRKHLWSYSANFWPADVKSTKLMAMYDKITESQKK

Protein translocase subunit SecA (Escherichia coli (strain K12)), sequence (P10408 whole entry): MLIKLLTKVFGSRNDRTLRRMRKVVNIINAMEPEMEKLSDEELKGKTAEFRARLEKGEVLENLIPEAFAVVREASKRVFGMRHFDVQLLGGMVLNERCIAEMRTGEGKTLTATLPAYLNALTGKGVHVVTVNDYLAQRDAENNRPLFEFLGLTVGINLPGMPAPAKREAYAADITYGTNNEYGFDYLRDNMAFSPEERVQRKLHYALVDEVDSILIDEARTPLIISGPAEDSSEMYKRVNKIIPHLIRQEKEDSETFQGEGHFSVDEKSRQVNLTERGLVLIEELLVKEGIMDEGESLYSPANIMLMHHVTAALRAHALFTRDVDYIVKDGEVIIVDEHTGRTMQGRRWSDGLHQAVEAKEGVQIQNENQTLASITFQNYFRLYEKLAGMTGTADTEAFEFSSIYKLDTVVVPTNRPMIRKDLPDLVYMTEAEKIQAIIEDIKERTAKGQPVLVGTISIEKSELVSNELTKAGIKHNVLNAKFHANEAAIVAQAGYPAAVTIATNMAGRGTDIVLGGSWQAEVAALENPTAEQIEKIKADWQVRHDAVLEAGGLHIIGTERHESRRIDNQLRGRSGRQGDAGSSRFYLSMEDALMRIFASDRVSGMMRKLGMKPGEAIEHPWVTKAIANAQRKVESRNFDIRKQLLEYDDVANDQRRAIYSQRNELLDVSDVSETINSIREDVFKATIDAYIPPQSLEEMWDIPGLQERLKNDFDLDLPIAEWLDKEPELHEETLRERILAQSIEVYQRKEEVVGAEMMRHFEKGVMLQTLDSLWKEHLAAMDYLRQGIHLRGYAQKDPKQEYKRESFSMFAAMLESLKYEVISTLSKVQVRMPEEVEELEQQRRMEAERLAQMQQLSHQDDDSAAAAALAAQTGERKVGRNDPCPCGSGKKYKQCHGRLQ

Structure (SMILES)	Percent Effect [1] [%]	Percent Effect [2] [%]	Percent Effect [3] [%]	Percent Effect (Trypanosoma cruzi) [%]	Percent Effect [4] [%]	Percent Effect [5] [%]	Percent Effect (Homo sapiens) [%]	Percent Effect [6] [%]	Percent Effect [7] [%]	Percent Effect [8] [%]
COCc1nc(C(=O)NS(=O)(=O)c2ccc(C)s2)cs1	-1.18	-5.13	-1.4	-5.35	6.56	-7.25	18.7	1.44	1.21	-0.772
Cn1ccnc1CN1CCOCC(Cc2ccccn2)C1 (stereo not given)	-3.37	6.67	0.649	-4.14	5.75	11.3	8.81	1.06	10	-19.9
CCNc1cc2c(nn1)CCN(C(=O)c1cc3nc(C)ccc3o1)C2	-8.41	13.3	11.1	9.04	-0.887	20.4	6.54	5.79	15.4	-6.95
Fc1cccnc1CN1CCCCC1c1ccn2ccnc2n1 (stereo not given)	-5.06	22.7	-2.65	1.77	-1.33	11.8	14	8.47	22.5	-27.9
Cc1occc1CNC(=O)N(CCCO)C1CCc2ccccc21 (stereo not given)	-4.54	10.7	5.35	3.41	-1.77	4.33	16.1	2.63	7.69	-8.92
CC[C@H](C)Nc1nccc(-c2cnc3sc(C)c(C)n3c2=O)n1	-6.51	0	0.241	-3.61	-3.55	12.6	15.3	-3.68	-10.3	-9.65
Cc1ccc(C(=O)NCCNc2ncccc2C#N)c(=O)[nH]1	-1.94	5.2	-3.54	-8.77	-15	15.3	17.6	6.86	7.06	-7.29
Cc1nn(C)c(N(C)C)c1CNCCCN(C)S(C)(=O)=O	-1.22	12.8	-8.74	-3.47	5.33	10.2	4.19	2.39	18.1	-3.07
COCC1CC2(CCN(Cc3cnn(C)c3)CC2)CN1C(C)C (stereo not given)	-5.94	6.49	-6.16	-2.82	-4.45	11.6	2.36	-2.63	2.56	-4
COCCc1noc(CN2CCOC(Cn3nc(C)cc3C)C2)n1 (stereo not given)	-2.32	10.4	14.5	6.72	8.4	-7.89	7.1	4.9	18.8	-6.59
CC(C)c1noc(CCC(=O)NCC2CCS(=O)(=O)C2)n1 (stereo not given)	-2.91	21.3	0.895	2.81	-0.444	12.3	1.69	1.58	17.9	-12.2
COC1CCCN(Cc2nc(Cc3ccccc3F)no2)C1 (stereo not given)	-7.36	-5.41	1.17	2.04	1.75	1.71	3.24	5.85	14.6	0.44
CC(O)CN1CCC(CNCc2ccccc2Br)CC1 (stereo not given)	-0.126	10.3	-8.9	11.4	1.23	10.2	8.18	4.31	20.5	-5.01
Cc1cc(NC(=O)N(CC2CCOC2)C2CC2)no1 (stereo not given)	-2.1	13.3	6.54	1.21	2.22	6.7	21.8	5.79	12.8	-7.01
Cc1[nH]c2ccccc2c1-c1ccnc(NC[C@H](O)CO)n1	-3.38	5.33	-5	-8.23	-5.32	8.23	23.4	-1.58	-7.69	-13.5
Cc1nc(CN2CCO[C@@H]3CN(C(=O)NC(C)C)CC[C@@H]3C2)cs1	-3.94	1.3	0.95	-3.8	-0.405	1.85	-21.3	3.68	7.69	-1.55
CCc1ccc(CN2CCC3(CC2)NC(=O)CC3c2ccncc2)o1 (stereo not given)	-9.93	6.49	-0.747	-3.21	-5.26	9.27	-2.1	0.526	7.69	-2.68
O=C(c1ccc(F)cc1)N1CCC2(CCCN2CC2CC2)CC1	-2.9	9.09	-6.13	-6.57	5.94	14	11.5	0.966	0	-3.47
CC(C)(O)CN1CCN(C(=O)c2cccnc2O)CC1	-2.01	-2.56	5.77	7.98	2.46	9.13	-4.14	1.44	1.21	-0.501
NC[C@H]1CC[C@H](C(NC(=O)c2ccccn2)c2ccccn2)CC1 (stereo not given in full)	0.0974	14.7	1.2	-1.58	0.443	15.6	8.78	4.23	22.5	-24.4
Cc1cccc(CN2C[C@@H]3COC[C@]3(CNC(=O)N3CCCC3)C2)n1	-4.34	-1.3	12.9	-3.02	-4.86	4.68	1.04	3.68	5.13	1.29
CC1(C)OCC(CNC(=O)c2cnn(-c3ccc(Cl)cc3)c2N)O1 (stereo not given)	2.19	17.3	-9.2	-2.76	-0.443	14	15.1	-6.35	2.5	-22.4
COC(=O)COc1cccc(NS(=O)(=O)c2cc(C(=O)O)cs2)c1	-0.923	17.9	-17.3	4.41	-2.87	17.5	22.9	1.44	20.5	-7.25
O=C1COC2(CCN(C(=O)c3ccco3)CC2)CN1Cc1ccccn1	-3.84	16.9	2.04	0	5.48	8.84	-15.4	11.6	20	-5.91
